# Experimental data as given in PubChem BioAssay AID488932 (Broad Institute, 2010).
# Results with a measured potency or affinity are listed apart. Calls of active or inactive are those of the source.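 How the source made its calls: active means growth signal falls, with fitted half-maximal dose at most ten times the top valid dose; inconclusive means flat curve with a partial drop, or a poorly fitting curve; inactive means the rest, including compounds that raise signal.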
# Test: single-agent toxicity toward C. albicans – CaCi-2 strain, no fluconazole, dry powder, set 4, counter-screen for reversing antifungal drug resistance, dose response (AID 488932)
# Conditions: C. albicans CaCi-2 (fluconazole-resistant clinical isolate) growth, Alamar Blue, 48 h; series mostly up to 26 µM
row,SMILES,outcome
1,O=S(=O)(c1ccc(Cl)cc1)N1CCN(c2ccnc3cc(Cl)ccc23)CC1,inactive
2,O=C(c1ccc(Cl)c(Cl)c1)N1CCN(c2ccnc3cc(Cl)ccc23)CC1,inactive
3,O=C(Nc1ccc(C(F)(F)F)cc1)N1CCN(c2ccnc3cc(Cl)ccc23)CC1,inactive
4,O=C(c1ccc(Cl)cc1)N1CCN(c2ccnc3ccccc23)CC1,inactive
5,O=C(C1CCCC1)N1CCN(c2ccnc3cc(Cl)ccc23)CC1,inactive
6,Cc1ccc(C(=O)N2CCN(c3ccnc4cc(Cl)ccc34)CC2)cc1,inactive
7,O=C(c1ccc(Cl)cc1)C1CCN(c2ccnc3cc(Cl)ccc23)CC1,inactive
8,O=C(c1ccccc1Cl)N1CCN(c2ccnc3cc(Cl)ccc23)CC1,inactive
9,O=C(c1ccc(Cl)cc1)N1CCN(c2ncccn2)CC1,inactive
10,O=C(c1ccc(Cl)cc1)N1CCN(c2cc(C(F)(F)F)nc3ccccc23)CC1,inactive
11,COc1ccc(OC)c2c(C)cc(N3CCN(C(=O)c4ccc(Cl)cc4)CC3)nc12,inactive
12,CC(C)C(=O)N1CCN(c2ccnc3cc(Cl)ccc23)CC1,inactive
13,CC1CN(c2ccnc3cc(Cl)ccc23)CCN1C(=O)c1ccc(Cl)cc1 (stereo not drawn),inactive
14,CCCC(=O)N1CCN(c2ccnc3cc(Cl)ccc23)CC1,inactive
15,Cc1cc(N2CCN(C(=O)c3ccc(Cl)cc3)CC2)c2ccccc2n1,inactive
16,O=C(c1ccc(Cl)cn1)N1CCN(c2ccnc3cc(Cl)ccc23)CC1,inactive
17,CCCCNC(=O)N1CCN(c2ccnc3cc(Cl)ccc23)CC1,inactive
18,O=C(c1ccc(Cl)cc1)N1CCN(c2ccnc3ccc(Cl)cc23)CC1,inactive
19,Clc1ccc2c(N3CCNCC3)ccnc2c1,inactive
20,O=C(c1ccc(Cl)cc1)N1CCN(c2ncnc3ccccc23)CC1,inactive
21,O=C(c1ccc(Cl)cc1)N1CCNCC1,inactive
22,O=C(c1cccs1)N1CCN(c2ccnc3cc(Cl)ccc23)CC1,inactive
23,Cc1ccc(N2CCN(C(=O)c3ccc(Cl)cc3)CC2)nn1,inactive
